PubChem BioAssay (Tox21)
Results filed as inconclusive are left out. Where a call stands in place of a potency, no number is given. Calls of active or inactive are those of the source. The call rests on the fitted dose curve; in most records, active means well fitted cell-killing curve with a large enough effect in the repeat runs; inconclusive means weak or mixed curves, or effect the other way; inactive means no such curve, though single readings can be large or run the other way.
Potency means the concentration at half of the fitted maximal effect.

Assay: qHTS assay to identify small molecule agonists of the farnesoid-X-receptor (FXR) signaling pathway - cell viability counter screen (AID 743218); further: nearly all actives have a fitted effect of over 45% in size
Conditions: FXR-bla HEK293T viability, CellTiter-Glo luminescence, 16 h; series mostly up to 62.6 µM
From the text: U.S. Tox21 Program National Center for Advancing Translational Sciences [NCATS] NIH Chemical Genomics Center [NCGC] U.S. Environmental Protection Agency [EPA] National Institutes of Environmental Health Sciences [NIEHS] National Toxicology Program [NTP] U.S. Food and Drug Administration [FDA] Tox21 Assay Overview: The farnesoid-X-receptor (FXR), a nuclear hormone receptor, is highly expressed in liver, intestine, kidney and adrenal cortex. Natural ligands of FXR are the bile acids (Cholic acid, Chenodeoxy cholic acid etc). FXR is an important regulator of diverse metabolic pathways, including the bile acid homeostasis, lipid and glucose metabolisms. FXR regulates the expression of target genes by binding either as a monomer or as a heterodimer with the retinoid X receptor (RXR). Numerous studies have reported that FXR exerts protective function during cholestasis, diabetes, liver regeneration, and cancer. To identify compounds that activate FXR signaling, GeneBLAzer FXR-UAS-bla HEK 293T cell line (Invitrogen, Carlsbad, CA) containing a beta-lactamase reporter gene under the control of a UAS response element was used to screen the Tox21 10K compound library. The cytotoxicity of the Tox21 compound library against the FXR-bla cell line was tested in parallel by measuring the cell viability using CellTiter-Glo assay in the same wells.
Tox21 Assay Protocol Summary: FXR-bla cells were dispensed at 5000 cells/5uL/well in 1536-well black wall/clear bottom plates using a Multidrop Combi (Thermo Fisher Scientific, Waltham, MA) dispenser. After the assay plates were incubated at 37 C and 5% CO2 for 5 h, 23 nL of compounds dissolved in DMSO, positive controls or DMSO only was transferred to the assay plate by a Pintool station (Kalypsys, San Diego, CA). The assay plates were incubated at 37C for 16 h. After 1 uL of LiveBLAzerTM B/G FRET substrate was added using a Bioraptr Flying Reagent Dispenser (FRD) workstation (Beckman Coulter, Indianapolis, IN), the plates were incubated at room temperature for 2 h, and fluorescence intensity was measured by an Envision plate reader (PerkinElmer, Shelton, CT). For cell viability readout that measures cytotoxicity, 4uL/well of CellTiter-Glo reagent was added into the assay plates using a Bioraptr FRD. After 30 min incubation at room temperature, the luminescence intensity in the plates was measured using a ViewLux plate reader (PerkinElmer).
With `COc1cc2c(N3CCN(C(=O)Nc4ccc(OC(C)C)cc4)CC3)ncnc2cc1OCCCN1CCCCC1` the Potency was “inactive”.
For `Cc1ccc(Nc2nccc(N(C)c3ccc4c(C)n(C)nc4c3)n2)cc1S(N)(=O)=O`, the Potency was “inactive”.
In the case of `COc1cc2c(cc1OC)-c1cc(=Nc3c(C)cc(C)cc3C)n(C)c(=O)n1CC2`, the Potency is reported as “inactive”.
For `COc1ccc([C@@H]2Sc3ccccc3NC(=O)[C@@H]2O)cc1`, the Potency was “inactive”.
In the case of `CCNC(=O)N1CCN(CCCC(c2ccc(F)cc2)c2ccc(F)cc2)CC1`, the Potency is reported as “inactive”.
With `CN(C)C(=O)Nc1ccc(Oc2ccc(Cl)cc2)cc1` the Potency was “inactive”.
In the case of `O=C(O)c1cccc(O)c1`, the Potency is reported as “inactive”.
In the case of `O=C(Nc1ccc([N+](=O)[O-])cc1)Nc1ccc([N+](=O)[O-])cc1`, the Potency is reported as 0.75 µM (active).
For `CN1CCCN=C1/C=C/c1cccs1`, the Potency was “inactive”.
In the case of `Cc1ccc(S)cc1`, the Potency is reported as “inactive”.
In the case of `O=C(O)C(Cc1cc(I)c(O)c(I)c1)c1ccccc1` (stereo not given), the Potency is reported as “inactive”.
With `CC(C)c1nnc2ccc(-c3ocnc3-c3cc(F)ccc3F)cn12` the Potency was “inactive”.
With `CCCCN(CCCC)CCCOC(=O)c1ccc(N)cc1` the Potency was “inactive”.
For `C[Si]1(C)O[Si](C)(C)O[Si](C)(C)O1`, the Potency was “inactive”.
For `COCC(O)CO` (stereo not given), the Potency was “inactive”.
In the case of `CC1=C(C=O)C(C)(C)CCC1`, the Potency is reported as “inactive”.
In the case of `Cc1ccc(/C=N/n2c(-c3ccccc3)csc2=S)cc1`, the Potency is reported as “inactive”.
In the case of `CCCC1C(CC)=CC(CC)=CN1c1ccccc1` (stereo not given), the Potency is reported as “inactive”.
In the case of `C/C=C(\C)C(=O)OCCC(C)CCC=C(C)C` (stereo not given), the Potency is reported as “inactive”.
With `NC(=O)Nc1ccc(Cl)cc1` the Potency was “inactive”.
For `Fc1ccccc1[C@@H](F)COC1CCC(Nc2ncnc3[nH]ncc23)CC1` (stereo not given in full), the Potency was “inactive”.
In the case of `Nc1c(I)cc(I)c(C(=O)N(CCC(=O)O)c2ccccc2)c1I`, the Potency is reported as “inactive”.
With `COC(=O)c1cc(Cl)ccc1NS(=O)(=O)C(F)(F)F` the Potency was “inactive”.
For `Cc1cc(OI)c(C(C)C)cc1-c1cc(C(C)C)c(OI)cc1C`, the Potency was “inactive”.
With `CCc1nn(CCCN2CCN(c3cccc(Cl)c3)CC2)c(=O)n1CCOc1ccccc1` the Potency was “inactive”.
In the case of `COC(=O)CC(=O)C(C)(C)C`, the Potency is reported as “inactive”.
For `CCc1cccc(N(C)C(N)=Nc2cccc3ccccc23)c1`, the Potency was “inactive”.
For `C=CC(C)(C)CC(=O)OC`, the Potency was “inactive”.
In the case of `c1cc[c]([Bi]([c]2ccccc2)[c]2ccccc2)cc1`, the Potency is reported as “inactive”.
In the case of `Cc1nc2ccccn2c(=O)c1CCN1CCC(C(=O)c2ccc(F)cc2)CC1`, the Potency is reported as “inactive”.
In the case of `CCC(C)(C)C1CCC(O)CC1` (stereo not given), the Potency is reported as “inactive”.
For `C=CCCCCCCCCCCCCCCCC`, the viability change, negative = cytotoxic was 4.85% [at 5.95 µM] (inactive).
In the case of `CNCCCC1c2ccccc2C=Cc2ccccc21`, the Potency is reported as 23.7 µM (active).
For `Nc1ccc(C(=O)OCCCOC(=O)c2ccc(N)cc2)cc1`, the Potency was “inactive”.
In the case of `Cc1nc2ccccc2s1`, the Potency is reported as “inactive”.
In the case of `Fc1c(F)c(F)c(Br)c(F)c1F`, the Potency is reported as “inactive”.
In the case of `CNC(=O)N(c1ccccc1)c1ccccc1`, the Potency is reported as “inactive”.
For `CCCOC(=O)c1ccc(C(=O)OCCC)nc1`, the Potency was “inactive”.
In the case of `O=C(O)c1snc(Cl)c1Cl`, the Potency is reported as “inactive”.
For `NC(=O)Cn1c(=O)cc(CCN2CCN(c3nccc4sccc34)CC2)c2ccc(F)cc21`, the Potency was “inactive”.
